# HIV RNase H inh-1 – HIV-1 RT RNase H inhibitors, primary screen, biochemical, fluorescence. RT-RNase H RNA/DNA duplex cleavage. inhibition, % at 10 µM. hit rate 1.9% among 65,000. AID 565, 2006; in the data active means inhibition above about 50%
# HIV RNase H inh-2 – HIV-1 RT RNase H inhibitors, retest, confirmation, biochemical. Recombinant RT RNase H, fluorescent RNA/DNA duplex cleavage. shares compounds with HIV RNase H inh-1. AID 651, 2007. hit rate 39% among 1,000. inhibition, % at 10 µM; in the data active means inhibition above about 48%; inconclusive means no clear call, values can overlap the other calls
# Active calls of the source: *; ? = inconclusive. Only a selection was taken, and hits are over-represented in it overall.
SMILES,HIV RNase H inh-1,others
Cc1cnc(C(=O)Nc2ccc3c(c2)CCC3)cn1,0,
CC1CCCN(S(=O)(=O)c2ccc(NC(=O)Cn3nnc(-c4ccccc4F)n3)cc2)C1 (stereo not drawn),11,
CC1CCCCN1CC(=O)Nc1sc2c(c1C#N)CCC2 (stereo not drawn),9,
Cc1cc(C)n(-c2nc3c(c(=O)[nH]c(=O)n3C)n2CC(O)COc2ccccc2)n1 (stereo not drawn),2,
CCOC(=O)c1sc2nc3c(cc2c1N)COC(C)(C)C3,2,
O=C(Nc1ccc2c(c1)OC1(CCCC1)O2)C1CC1,-12,
Cc1ccc(NC(=O)CSc2nnc(-c3ccc(S(=O)(=O)N4CCCC4)cc3)o2)cc1C,70*,HIV RNase H inh-2=69*
c1csc(-c2nn3c(-c4ccncc4)nnc3s2)c1,-35,
N#Cc1c(-c2ccco2)c2c([nH]c1=S)CCCC2,82*,HIV RNase H inh-2=36
Cc1cc(NC(=O)CSc2nc(C3CC3)nc3sc4c(c23)CCC(C)C4)no1 (stereo not drawn),70*,HIV RNase H inh-2=97*
CC(c1ccccc1)C1C(C#N)=C(N)OC2=C1C(=O)CC(C)(C)C2 (stereo not drawn),-7,
O=C(Nn1c(Cc2cccs2)nc2ccccc2c1=O)c1cccs1,-16,
COCCOC(=O)C1=C(C)NC2=C(C(=O)CC(C)(C)C2)C1c1cc2c(cc1Br)OCO2 (stereo not drawn),3,
CCOC(=O)C(C)Sc1nc2c(c(=O)[nH]c(=O)n2C)n1Cc1ccc(Cl)cc1 (stereo not drawn),71*,HIV RNase H inh-2=24
CCCc1cc(C(=O)Nc2sc(C)c(C)c2C(=O)OCC)no1,86*,HIV RNase H inh-2=67*
COc1ccc(OC)c(-n2nnnc2SCC(=O)NCc2ccc3c(c2)OCO3)c1,-40,
CC(OC(=O)c1ccc2ccccc2n1)C(=O)Nc1ccc(N2CCOCC2)cc1 (stereo not drawn),1,
COc1ccc(N2C(=O)C3CCCN3C2c2cccc(C)c2)cc1Cl (stereo not drawn),-16,
O=C(Cn1c(N2CCN(c3ccccc3)CC2)nc2ccccc21)c1ccccc1,3,
Oc1ccccc1C(=S)N1CCCCCC1,38,
c1ccc2c(-c3nc(C4CCCCC4)no3)cc(-c3ccncc3)nc2c1,-41,
N#Cc1c(N)nc2c(c1-c1ccco1)CCCCC2,-22,
O=C(O)c1ccccc1S(=O)(=O)NCC(O)COc1ccc(Br)cc1 (stereo not drawn),-6,
COc1nc(-c2ccc(Cl)cc2)ccc1-c1noc(-c2ccco2)n1,50*,
O=C(Nc1ccc(-n2nncc2-c2ccco2)cc1)c1ccc(F)cc1,18,
SMILES,HIV RNase H inh-1,others
O=c1c2[nH]c3ccc(F)cc3c2ncn1CCN1CCOCC1,70*,HIV RNase H inh-2=-1
O=C(Cn1cc2c(n1)CCCC2)NC1CCN(Cc2ccccc2)CC1,-6,
Cc1noc(C)c1CSc1nnc2cc(C)c3ccccc3n12,-79,
COc1nnc(-c2ccc(N3CCCCC3)c(N)c2)c2ccccc12,-25,
COc1ccc(OC)c(NC2c3ccccc3C(=O)N2c2cccnc2)c1 (stereo not drawn),-7,
Cc1ccc(C2CC(=O)NC(SCCC(C)C)=C2C#N)cc1 (stereo not drawn),65*,HIV RNase H inh-2=10
Cc1cccc(NC(=O)Cn2c(C)c(C#N)c3ccccc32)c1C,72*,HIV RNase H inh-2=63*
CCCSC1=C(C#N)C(c2cc(OC)ccc2OC)CC(=O)N1 (stereo not drawn),-45,
CCOc1ccccc1C1C2C(=O)N(c3ccccc3)C(=O)C2ON1c1ccccc1 (stereo not drawn),9,
O=C1CC(c2ccccc2)Cc2nc(N3CCc4ccccc43)ncc21 (stereo not drawn),78*,HIV RNase H inh-2=94*
Cc1ccc(-c2[nH]nc3c2C(c2ccc(OC(=O)N4CCOCC4)cc2)C(C#N)=C(N)O3)cc1 (stereo not drawn),-15,
COc1cc(-c2nn3c(-c4ccccc4)nnc3s2)cc(OC)c1OC,-6,
CCCc1cc(=O)oc2cc(OCC(=O)OC)cc(OCC(=O)OC)c12,-7,
COc1ccc(OC)c2sc(N3CCN(c4ccccc4)CC3)nc12,75*,HIV RNase H inh-2=43
Cc1c(NC(=O)C(C)N2CC(C)OC(C)C2)c(=O)n(-c2ccccc2)n1C (stereo not drawn),4,
COc1ccc2cc3cc(C(=O)NCc4ccccn4)oc3nc2c1,-22,
Clc1cccc2sc(N3CCN(c4ccccc4)CC3)nc12,-9,
Cc1noc(C)c1CSc1nnc2scc(-c3ccc(Cl)cc3)n12,-16,
O=C(Nc1ccc2nc(-c3ccc(Br)o3)[nH]c2c1)c1cccs1,71*,HIV RNase H inh-2=2
CCn1cc(Br)c(C(=O)Nc2ccc(C(=O)OC(C)C)cc2)n1,1,
CCOC(=O)c1cc2sc(C)cc2n1CC(=O)NCCc1ccccc1,23,
COc1ccc(CN(CCCN2CCOCC2)C(=O)Nc2ccccc2)cc1OC,0,
O=C(CCn1c(=O)sc2ccccc21)NCCC1=CCCCC1,-25,
O=C(NCCc1ccccc1)c1ccccc1NS(=O)(=O)N1CCCC1,3,
O=C(c1nc(-c2ccccc2)n(-c2ccccc2)n1)N1CCN(S(=O)(=O)c2ccccc2)CC1,-13,
SMILES,HIV RNase H inh-1,others
COCCNC(=O)CSCc1nc(-c2ccc(SC)cc2)oc1C,-1,
CC1(C)C=Cc2c(c3ccccc3[nH]c2=O)O1,-11,
CCCc1cc(=O)n2[nH]c(Cc3ccccc3)nc2n1,0,
COC(=O)Cc1cc(=O)[nH]c(/N=C(\N)Nc2ccc(C)cc2C)n1,-6,
Cc1ccc(-n2c(=O)c3c4c(sc3n3c(C)nnc23)COC(C(C)C)C4)cc1 (stereo not drawn),2,
COc1cccc(NC(=O)CSc2nnc(-c3cccs3)n2C)c1,3,
CCOC(=O)c1ccccc1NC(=O)c1cn(CC)c2nc(C)ccc2c1=O,15,
CCOCC(=O)Nc1ccc(S(=O)(=O)NCCc2ccccc2)cc1,-11,
COc1cc(-c2nnc3sc(-c4ccccn4)nn23)cc(OC)c1OC,9,
Cc1ccc(OCC(O)CNS(=O)(=O)c2ccccc2C(=O)N2CCCCC2)cc1 (stereo not drawn),-2,
OCCN1CCN(C(c2cccs2)c2ccc3cccnc3c2O)CC1 (stereo not drawn),72*,HIV RNase H inh-2=9
CS(=O)(=O)Nc1ccc(C(=O)Nc2ccccc2C(=O)N2CCCC2)cc1,-4,
COc1ccc(OC)c2[nH]c(=O)c(CCNC(=O)C3CCCCC3)cc12,-24,
C=CCn1c(SCC(=O)c2cc(C)n(C(C)COC)c2C)nc2sc(C)c(C)c2c1=O (stereo not drawn),0,
CCOC(=O)Cc1csc2nc3sc(C)c(C)c3c(=O)n12,-9,
CN1C(=S)SC(C)(C)C1(C)NO (stereo not drawn),16,
C=CCn1c(SCc2ccc(Cl)cc2)nc2c1c(=O)[nH]c(=O)n2C,-13,
CCNC(=O)c1c(N)sc2c1CCCCC2,57*,
CCn1c2ccccc2c2nnc(SCC(=O)c3ccccc3)nc21,2,
S=C(c1ccc2c(c1)OCO2)N1CCCC1,-16,
COCCN1CSC(=S)N(Cc2ccco2)C1,63*,HIV RNase H inh-2=-8
COc1ccc(OC)c(-c2nc(C(N)=O)c3[nH]c(=O)n(-c4ccc(F)cc4)c3n2)c1,-1,
CN(C(=O)c1coc(=O)c2ccccc12)c1ccc(F)cc1,72*,HIV RNase H inh-2=33
CCN(CC)c1ccc(NC(=O)C(C)C)cc1,17,
CCOC(=O)NC(Nc1nc2ccccc2s1)(C(=O)OCC)C(F)(F)F (stereo not drawn),-5,

# Screening results: PubChem, University of Pittsburgh Molecular Library Screening Center
